# Hit rate of the full screen: of about 190,000 compounds, about 3,100 (1.6%) were called active. The list comes from a sample in which actives are over-represented; it also holds similar structures and randomly drawn compounds. Unmarked numbers belong to inactive results. Cut-off read from the data, not from the text of the source: active = fold change above about 3.3; inconclusive = no clear call, values can overlap the other calls; inactive = below that.
# Assay: NF-kB upregulation, human neuronal cells – cell-based, HTS, primary screen (AID 1239)
# Conditions: NF-kB reporter expression, at 12.5 µM, stronger effect = higher value
row,Structure (SMILES),fold change
1,O=C(Nc1ccc(Br)cn1)c1ccc([N+](=O)[O-])o1,4.41 (active)
2,C/C(=N\OCC(=O)Nc1ccc(Br)cc1)c1cccs1,1.23
3,Cc1ccc(NC(=S)NCc2ccccc2Cl)c(C)c1,0.92
4,Cc1csc(SCC(=O)Nc2sccc2C#N)n1,5.12 (active)
5,COc1ccc(C(=O)NC2CCN(C(=S)Nc3ccccc3)CC2)cc1,1.12
6,O=C(Nc1ccc(Br)c2cccnc12)c1ccc(Cn2cc([N+](=O)[O-])cn2)o1,1.07
7,NS(=O)(=O)c1cccc(NC(=O)CN2CCCc3ccccc32)c1,0.95
8,CCCCCc1ccc(-c2ccc(C(=O)O)cc2)nc1,6.88 (active)
9,CCN=c1sc(C(=O)Nc2ccccc2)c(C)n1CC,1.3
10,COc1cc(CN2CCNC(=O)C2CC(=O)NCCc2ncccc2C)cc(OC)c1 (stereo unspecified),1.05
11,OCCNCc1cccc(OCc2ccccc2Cl)c1,0.98
12,Cc1ccc(-n2c(C)cc(C(=O)CSc3nnc4ccccn34)c2C)cc1,3.7 (active)
13,COC(=O)[C@H](C)[C@H]1C[C@]1(C)[C@H](NC(=O)OCc1ccccc1)c1ccccc1,0.97
14,COc1ccc(NC(=O)CSc2nc(C)cs2)cc1,1.38
15,Cc1ccc(C(=O)N/C(=C\c2cccs2)C(=O)NCCc2ccccn2)cc1C,1.8
16,Cc1cc(C)nc(NNC2=CC(=O)CC(C)(C)C2)n1,1.06
17,CC(C)(C)c1csc(NC2=NS(=O)(=O)c3ccccc32)n1,3.56 (active)
18,COc1ccc(/C=C/C(=O)Nc2ccc3c(c2)OCCO3)cc1OC,0.68
19,O=C(CN1CCOCC1)Nc1ccc(NC(=O)CN2CCOCC2)c(Cl)c1,1.01
20,O=C(O)/C=C/c1cn(-c2ccccc2)nc1-c1cccs1,1.14
21,CN1CCN(C(c2cc3cc4c(cc3[nH]c2=O)OCCO4)c2nnnn2C2CCCC2)CC1 (stereo unspecified),1.27
22,CC(C)(C)n1ncc2c(=O)n(Cc3ccc(Cl)cc3)cnc21,1.03
23,O=C(/C=C/c1ccc(Cl)cc1)Nc1ccc(Br)cn1,1.07
24,Cc1cccc(C)c1Nc1nnc(SCC(=O)Nc2sccc2C#N)s1,1.08
25,COc1ccc2[nH]c(=O)c(-c3noc(-c4ccc(F)cc4)n3)cc2c1,1.09
26,O=C(Nc1ccc(Br)cn1)c1ccc([N+](=O)[O-])cc1Cl,3.54 (active)

row,Structure (SMILES),fold change
1,Cc1csc(NC(=O)CN2CCCCCC2)n1,1.18
2,COCCNC(=S)N1CCC(NC(=O)C23CC4CC(CC(C4)C2)C3)CC1,0.98
3,C1=C(CCNc2ncnc3c2cnn3-c2ccccc2)CCCC1,4.63 (active)
4,CCCCCc1ccc(-c2ccc(OCC)cc2)nc1,1.81
5,CC1CC(C)CN(S(=O)(=O)c2ccc(C(=O)NN3CCOCC3)cc2)C1 (stereo unspecified),1.27
6,Cc1cc(C)c(OCCN2CC(C)OC(C)C2)c(Br)c1 (stereo unspecified),1.58
7,COc1ccc(/C=C/CN2CCCC(C(=O)c3cc(F)ccc3F)C2)cc1 (stereo unspecified),1.06
8,Cn1cc(CCC(=O)N2CCCC(C(=O)c3ccc(C(C)(C)C)cc3)C2)cn1 (stereo unspecified),0.83
9,CN1CCN(Cc2nc3c(c(=O)n(C)c(=O)n3C)n2Cc2cccc3ccccc23)CC1,3.6 (active)
10,O=C(Nc1cccc([N+](=O)[O-])c1)c1ccc2c(c1)OCO2,1.37
11,CN(c1ccccc1)c1ccc(/C=c2\s/c(=C(/C#N)C(=O)C(C)(C)C)n(Cc3ccco3)c2=O)cc1,1.52
12,O=C(Nc1ccn(Cc2ccccc2)n1)c1cccc(F)c1,6.25 (active)
13,COc1ccc(C(=O)CSc2nnnn2C)c(OC)c1,1
14,COc1ccccc1Cn1c(C)nnc1-c1cnn(C)c1N,1.41
15,CCN(CC)c1ccc2oc(=O)c(C)nc2c1,0.65
16,CN(C)c1nccc(NCc2ccccc2)c1C#N,1.55
17,CC(C(=O)O)n1cnc2sc3c(c2c1=O)CCCC3 (stereo unspecified),1.12
18,O=C(CN1C(=O)/C(=C/c2ccccc2F)Sc2ccccc21)NCc1cccnc1,0.69
19,Cc1ccc(NC(=S)NC(=O)c2ccc(-c3ccccc3)cc2)c(C)c1,1.18
20,CC(=O)Cc1nsc(NC(=O)c2csc3c2CCCC3)n1,1.73
21,CN(CCc1ccccn1)C(=O)CCC1CCCN(Cc2ccccc2OC(F)F)C1 (stereo unspecified),1.15
22,CCOC(=O)C1(Cc2ccccc2C(F)(F)F)CCN(C(=O)c2cc(C)n(C)n2)CC1,1.81
23,CCN1CCN(Cc2nc3c(c(=O)n(C)c(=O)n3C)n2CC(=O)c2ccccc2)CC1,2.25
24,CC(C)CC(=O)N/C(N)=N/c1nc2ccccc2s1,8.73 (active)
25,Cc1c(NC(=O)Nc2ccccc2)cccc1[N+](=O)[O-],1.43
26,COc1ccc(-c2noc(-c3cccc(OC)c3OC)n2)cc1OC,3.86 (active)

row,Structure (SMILES),fold change
1,COc1ccc(-n2ncc3c(N4CCc5ccccc54)ncnc32)cc1,0.87
2,Cn1cc(-c2ccccc2)cc(C#N)c1=O,1.11
3,COc1ccc(-c2ccc(CCC(=O)O)n2-c2ccc(O)cc2)cc1,0.84
4,CCOc1ccc(C(C)=O)cc1CSc1nnc(-c2ccncc2)n1CCOC,0.95
5,CCCCSc1nnc(-c2ccc(C)cc2)o1,3.57 (active)
6,COc1ccc(CN2CCCC(CNC(=O)c3ccc(F)cc3)C2)cc1OC (stereo unspecified),1.13
7,NC(=O)C1CCN(Cc2nc3c(Br)cc(Br)cc3c(=O)[nH]2)CC1,1.47
8,Cc1nc2sc(C(=O)c3ccccc3)c(N)c2c2c1CCCC2,1.93
9,CC(C)C(=O)Nc1c(C(=O)c2ccc(F)cc2)oc2ccccc12,0.89
10,CCc1cccc(NC(=O)CCNS(=O)(=O)c2cccc3nonc23)c1,1.16
11,Nc1ccc(-c2nnc(-c3ccc(-c4ccccc4)cc3)o2)cc1,1.31
12,COCCN(C(=O)CCC(=O)Nc1nccs1)C(C(=O)NC(C)(C)C)c1ccc(Cl)cc1 (stereo unspecified),1.27
13,O=C(COC(=O)CNC(=O)c1ccccc1F)NCC(F)(F)F,1.05
14,O=C(c1cnn2ccccc12)N1CCc2ccccc21,3.74 (active)
15,COc1ccc(/C=C(\C#N)C(=O)ONC2=NCCCCC2)cc1,1.26
16,CC(O)CNCCOc1cccc(Oc2ccccc2)c1 (stereo unspecified),1.14
17,N=C(N)SCc1cccc2ccccc12,0.88
18,Clc1ccc(Nc2nc(-c3cccs3)cs2)nc1,12.4 (active)
19,COc1ccccc1OCc1nc2ccccc2s1,4.3 (active)
20,Cc1ccc2nc(COc3ccc(N(C)S(=O)(=O)c4ccccc4)cc3)cc(=O)n2c1,1.11
21,CC(C)C1Nc2c(C(=O)O)cccc2C(Nc2ccccc2C(=O)O)C1(C)C (stereo unspecified),1.41
22,COc1cccc(CNC(=O)CCC2CCCN(C(=O)c3ccoc3C)C2)c1 (stereo unspecified),1.11
23,CC(=O)Nc1ccc(NC(=O)CN2CCCC(C)C2)c(Cl)c1 (stereo unspecified),4.21 (active)
24,Cc1ccc(Cc2nc(-c3cccc(C)c3)no2)cc1,1.99
25,Cc1nn(-c2ccccc2)c2c1C(c1cccc([N+](=O)[O-])c1)N(c1ccccc1)C(=O)N2 (stereo unspecified),1.17
26,Cn1cc(Cl)c(C(=O)NNC(=S)Nc2cccc(Cl)c2)n1,1.46

row,Structure (SMILES),fold change
1,O=C(Nc1ccc2sc3ccccc3c(=O)c2c1)c1ccccc1Cl,6.23 (active)
2,COc1ccc(CN2CN(C3CCCC3)CSC2=S)cc1,1.11
3,O=C(c1ccc(F)cc1)N1CCCC(c2nc(-c3cccs3)no2)C1 (stereo unspecified),0.86
4,Cc1ccc(N2CCN(C3=NC(=O)/C(=C\c4cccs4)S3)CC2)cc1,1.27
5,COc1ccc(-n2ncc3c(N4CCCc5ccccc54)ncnc32)cc1,1
6,O=C(CSCc1ccccc1)N1CCc2ccccc21,5.86 (active)
7,CCOC(=O)N1CCN(Cc2nc3c(c(=O)n(C)c(=O)n3C)n2Cc2ccccc2)CC1,1.26
8,O=C(Nc1ccccc1)c1ccccc1NC(=O)C(F)(F)F,0.9
9,Cn1c(=O)n(C)c2cc(C(=O)Nc3ccc4c(c3)OCO4)ccc21,1.54
10,O=C(NC(=S)Nc1ccc(NC(=O)c2cccs2)cc1)c1ccc([N+](=O)[O-])cc1,1.11
11,O=C(Nc1nc(-c2cccnc2)cs1)c1ccccc1F,1.73
12,Cc1cc(=O)oc(C)c1C(=O)N1CCCCC1,1.16
13,Cn1cc([N+](=O)[O-])c(C(=O)Nc2cnn(Cc3ccc(F)cc3)c2)n1,0.64
14,CN(C)c1ccc(C=C2C(=O)OC3(CCCC3)OC2=O)cc1,1.03
15,O=C(/C=C/c1ccc(N2CCOCC2)cc1)c1ccccc1,4.09 (active)
16,CC(=O)c1sc(N/N=C\c2ccc(C)cc2)nc1C,2.4
17,COc1cc(SC)ccc1C(=O)NCCOc1ccccc1Cl,5.99 (active)
18,C=CCN(Cc1nc(-c2cc(OC)c3c(c2)OCO3)oc1C)C1CCS(=O)(=O)C1 (stereo unspecified),1.14
19,COc1ccc(C(=O)NCC(=O)N/N=C/c2ccc([N+](=O)[O-])s2)cc1OC,0.62
20,COc1ccc(N2CCN(C(=S)Nc3ccc(S(N)(=O)=O)cc3)CC2)cc1,0.85
21,Cc1ccc(NC(=O)c2cc(-c3ccc(C)o3)nc3ccccc23)nc1,0.88
22,COc1ccc(CC(=O)NC(C)CCc2ccccc2)cc1 (stereo unspecified),1.03
23,COc1cc(S(=O)(=O)N2CCOCC2)ccc1NC(=O)COc1ccc(N(C)S(=O)(=O)c2ccc(C)cc2)cc1,0.76

# — PubChem BioAssay AID1239 (SRMLSC, 2008)
